VACV mCherry inh – qHTS for Stage-Specific Inhibitors of Vaccinia Orthopoxvirus: mCherry Reporter Primary qHTS; Vaccinia virus mCherry reporter infection, fluorescence; Potency, µM (doses to about 36.5 µM), hits mostly inhibitors; 310,000 compounds, 0.63% hits; AID 720579, 2013; calls by dose curve; tested in A549 cells; further: nearly all actives have a fitted effect of over 35% in size
Vaccinia Venus – qHTS for Stage-Specific Inhibitors of Vaccinia Orthopoxvirus: Venus Reporter Primary qHTS. Vaccinia virus Venus reporter expression, fluorescence. Potency, µM (doses to about 36.5 µM), hits mostly inhibitors. 330,000 compounds, 0.46% hits; calls by dose curve; tested in A549 cells; further: nearly all actives have a fitted effect of over 30% in size
HCV inhibitor – qHTS Assay for Inhibitors of Hepatitis C Virus (HCV). Huh7.5.1 HCVcc-Cre infection, luciferase reporter, 44 h. Potency, µM (highest dose often 41.8 µM), actives largely listed as inhibitors. 340,000 compounds, 3.4% hits
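1,000 cells/well; 4 h culture; + compound; + HCVcc-Cre (~0.5 moi); 44 h; luciferase substrate, RT 15 min; read 15 sec.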
HCV inh confirm – qHTS Assay for Inhibitors of Hepatitis C Virus (HCV): Confirmation Assay for Cherry-picked Compounds; shares compounds with HCV inhibitor; HCVcc-Cre infectious virus cell assay, luciferase, inhibition; Potency, µM (titrated, usually from 41.8 µM), actives largely listed as inhibitors; 640 compounds, 78% hits; AID 720575, 2013; further: nearly all actives have a fitted effect of over 80% in size
HCV cytotox – qHTS Assay for Inhibitors of Hepatitis C Virus (HCV): Cytotoxicity Counterscreen for Cherry-picked Compounds; shares compounds with HCV inhibitor; HCV host cell line cytotoxicity counterscreen; Potency, µM (series often up to 41.8 µM), usual class: inhibitors; 640 compounds, 22% hits; AID 720576, 2013;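 further: 44 h compound exposure; nearly all actives have a fitted effect of over 55% in size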
Each line names hits and unclear results; the compound was inactive in the other large screens (follow-up assays come after a bar, where shown). In the library only some 3.3% were active in any assay of this set; here they are far more common. Unless noted, the call rests on the fitted dose curve; in most records, active means well fitted curve in the direction sought with a large enough effect; inconclusive means small, poorly fitted or top-dose-only effect, or another doubt; inactive means no such curve, though single readings can be large; an effect the other way counts as inactive or inconclusive.

C=CCN1C(=O)c2ccc(C(=O)N(C)CC(=O)Nc3ccc(Br)cc3C)cc2C1=O	none
Cc1ccc(NC(=O)c2ccc([N+](=O)[O-])o2)c(C)c1	HCV inhibitor 14.1µM (no result: VACV mCherry inh, Vaccinia Venus)
Cc1cc(Cl)ccc1NC(=O)NC1CCN(S(=O)(=O)c2ccc(F)cc2)CC1	VACV mCherry inh inconclusive, HCV inhibitor 4.5µM | HCV inh confirm 11µM | HCV cytotox inactive
COc1ccc(S(=O)(=O)N2CCN(c3ncccn3)CC2)cc1	none (no result: VACV mCherry inh, Vaccinia Venus)
O=C(Nc1cc(C(F)(F)F)ccc1N1CCCCC1)c1ccco1	HCV inhibitor inconclusive (no result: VACV mCherry inh)
O=C(Nc1nnc(Cc2ccccc2)s1)c1ccccc1	none
COc1ccc(C(=O)NCCNc2nc3c(C)cccc3cc2C#N)cc1OC	HCV inhibitor inconclusive (no result: VACV mCherry inh, Vaccinia Venus) | HCV inh confirm 18µM | HCV cytotox inactive
COc1cc2c(=O)n(CCC(=O)NCC3CCCO3)c(=O)n(CC(=O)c3ccc(Cl)cc3)c2cc1OC (stereo not given)	HCV inhibitor 2µM (no result: VACV mCherry inh, Vaccinia Venus) | HCV inh confirm 7.9µM | HCV cytotox inactive
CCCSc1nnc(NC(=O)Nc2ccc(F)cc2)s1	Vaccinia Venus 7.94µM, HCV inhibitor inconclusive (no result: VACV mCherry inh)
C=C(c1ccccc1Cl)[n+]1ccccc1	Vaccinia Venus inconclusive, HCV inhibitor 4.47µM | HCV inh confirm 7.05µM | HCV cytotox 25µM
COc1ccc(-c2nn3c(-c4cc(C)[nH]n4)nnc3s2)cc1	none (no result: HCV inhibitor)
Cc1ccc(N(C)S(=O)(=O)c2ccc3c(c2)NC(=O)C(C)S3)cc1 (stereo not given)	HCV inhibitor inconclusive
COc1ccc(N2CCN(CCCNC(=O)C3CCC(CNc4nc(=S)[nH]c5ccccc45)CC3)CC2)cc1 (stereo not given)	HCV inhibitor 2.5µM | HCV inh confirm 6.3µM | HCV cytotox 22µM
COc1cc(OC)c(N(C)C(=O)c2sc3nc4n(c(=O)c3c2C)CCCC4)cc1Cl	none (no result: HCV inhibitor)
COc1ccc(CC(=O)NCC2(c3ccc(OC)c(OC)c3)CCCC2)cc1	none
Cc1cc(N/N=C/c2ccc(O)cc2)nc(NS(=O)(=O)c2ccccc2)n1	none
COc1ccccc1/C=C/C=N/Nc1cccc(C(=O)O)c1	VACV mCherry inh inconclusive
CCOC(=O)c1ccc(N2C(=O)c3n[nH]c(-c4ccco4)c3C2c2ccc(C)cc2)cc1 (stereo not given)	none (no result: HCV inhibitor)
COc1cc(=O)n2c(c1C(=O)N(C)Cc1cscn1)CCN(Cc1c(C)[nH]c3ccccc13)CC2	none (no result: HCV inhibitor)
COc1cc2c(=O)n(Cc3ccccc3)c(=O)n(CC(=O)NCCc3ccccc3)c2cc1OC	HCV inhibitor inconclusive
CC(C)c1cnc2c(c1SCC(=O)Nc1ccccc1C(F)(F)F)c(=O)n(C)c(=O)n2C	none (no result: HCV inhibitor)
Cc1nc(-c2ccccc2)cc(N2CCCC2)n1	HCV inhibitor 8.91µM (no result: VACV mCherry inh, Vaccinia Venus)
CCCCC(CC)CNC(=O)CCCc1nnc2n(CCC)c(=O)c3sccc3n12 (stereo not given)	none (no result: HCV inhibitor)
COc1cc(C#N)ccc1OC(=O)C1CCN(C(=O)c2ccc(F)cc2)CC1	none
COc1cc(/C=C(/C#N)c2ccc(C)cc2)ccc1Oc1ccc([N+](=O)[O-])cn1	HCV inhibitor 10µM
Cc1oc(-c2ccccc2NC(=O)c2ccsc2)nc1CN(C)Cc1ccc2c(c1)CCCN2C	none (no result: HCV inhibitor)
COc1ccc(-c2sc3ccc(OC)cc3c2-c2ccc(O)cc2)cc1	VACV mCherry inh inconclusive, Vaccinia Venus inconclusive, HCV inhibitor 8.9µM
CCNc1ccc(C(=O)OCC(=O)Nc2cc(C)on2)cc1[N+](=O)[O-]	none (no result: VACV mCherry inh, Vaccinia Venus)
Cn1c2ccccc2c(=O)c2ccc(C#Cc3ccc(N)cc3)cc21	VACV mCherry inh inconclusive, Vaccinia Venus inconclusive, HCV inhibitor 6.3µM | HCV inh confirm 22µM | HCV cytotox inactive
C=CCC[C@@H](CCCCC)OC(=O)/C=C/[C@H](O)[C@@H](O)C[C@H](O)CC=C	none (no result: HCV inhibitor)
CCOc1ccc(CN2C(=O)c3ccccc3Sc3ccc(C(=O)O)cc32)cc1	none (no result: HCV inhibitor)
CCCCNC1=CC(=O)C(NCCCC)=CC1=O	VACV mCherry inh inconclusive
COc1ccccc1NC(=O)N1CCN(c2ccc(F)cc2)CC1	none
Cc1cccc(-c2nc(CSCC(=O)N3CCN(c4cccc(C)c4C)CC3)c(C)o2)c1	none (no result: HCV inhibitor)
COc1cccc(/C=C2\Sc3ccc(C(=O)NCc4cccnc4)cc3N(C)C2=O)c1	HCV inhibitor inconclusive
Cc1ccc(C23OCCN2CCn2nc4ccccc4c23)cc1 (stereo not given)	none
COc1ccc(Nc2nc(-c3ccc(C)cc3)nc3ccccc23)c(OC)c1	none (no result: HCV inhibitor)
CCSc1ncnc2nc[nH]c12	none (no result: HCV inhibitor)
O=C(Nc1cc(C(F)(F)F)ccc1N1CCCCC1)c1ccc(Br)o1	HCV inhibitor 5.01µM (no result: VACV mCherry inh, Vaccinia Venus) | HCV inh confirm 14.1µM | HCV cytotox inactive
Cc1cc(Br)c(S(=O)(=O)NCc2ccncc2)cc1C	VACV mCherry inh inconclusive, HCV inhibitor 3.2µM | HCV inh confirm 2µM | HCV cytotox 6.3µM
O=C(Nc1ncnc2nc[nH]c12)c1ccccc1	none (no result: HCV inhibitor)
Cc1nc(-c2cnn(-c3ccccc3)c2)c2cc(C)oc2n1	VACV mCherry inh inconclusive, HCV inhibitor 7.08µM | HCV inh confirm 15.8µM | HCV cytotox inactive
CCOc1ccc(C(=O)C(CCC(CN(C)C)C(=O)c2ccc(OCC)cc2)CN(C)C)cc1 (stereo not given)	HCV inhibitor 3.2µM (no result: VACV mCherry inh, Vaccinia Venus) | HCV inh confirm 7.9µM | HCV cytotox 7.9µM
CCCNC(=O)C1(C)CCCN(C(=O)c2ccccc2OC(F)(F)F)C1 (stereo not given)	none (no result: HCV inhibitor)
COc1ccccc1CNC(=O)Cc1csc(NC(=O)Nc2ccccc2OC)n1	HCV inhibitor inconclusive | HCV inh confirm 18µM | HCV cytotox inactive
O=S(=O)(Nc1ccc(-c2ccc(NS(=O)(=O)c3ccccc3)cc2)cc1)c1ccccc1	Vaccinia Venus inconclusive, HCV inhibitor 3.16µM | HCV inh confirm 12.5µM | HCV cytotox inactive
CC(=O)N(C1CC(C)C(C#N)(C#N)C1(C#N)C#N)N(C)C (stereo not given)	VACV mCherry inh inconclusive, HCV inhibitor 6.3µM | HCV inh confirm inactive | HCV cytotox inactive
COC(=O)CCNC(=O)N1CCN(c2nnc(C)c3c(C)n(-c4ccc(Cl)cc4)nc23)CC1	none (no result: HCV inhibitor)
COc1ccc(N2CCN(C(CNS(=O)(=O)c3ccc(OC)c(C)c3)c3ccco3)CC2)cc1 (stereo not given)	none (no result: HCV inhibitor)
COc1ccc(/C=N\NC(=O)c2ccccc2OC)cc1COc1c(F)c(F)c(F)c(F)c1F	HCV inhibitor inconclusive
COc1ccc(Cc2nnc(-c3cccc(C)c3)o2)cc1OC	none
CCOc1ccc(NS(=O)(=O)c2cc(NC(=O)c3cccc(C)c3)ccc2Cl)cc1	VACV mCherry inh inconclusive, Vaccinia Venus 12.6µM, HCV inhibitor 11.2µM
O=C(Nc1cccc2ncccc12)c1ccc(Br)c([N+](=O)[O-])c1	HCV inhibitor 12.6µM
COc1ccc(CC(=O)Nc2ccc(-c3cn4cccc(C)c4n3)cc2)cc1OC	Vaccinia Venus inconclusive, HCV inhibitor 10µM (no result: VACV mCherry inh)
CC(NC(=O)C(=O)N1CCCCC1)C(c1cccs1)N1CCN(C)CC1 (stereo not given)	none
CCOC(=O)C1=C(C)NC(=O)C1CC(=O)O (stereo not given)	none
